Test results as given in PMC5540273 (PLoS ONE, 2017).

Assays:
Settings in all cases: concentration: 1 μM, replicates: in singlicate; n = 1
SGK2 = system: SGK2
SGK3 = system: SGK3
SGK = system: SGK
SIK2 = system: SIK2
SIK = system: SIK
SLK = system: SLK
SNARK = system: T1, SNARK
T1 construct: gene NUAK2

SNRK = system: SNRK
SRC = system: SRC
SRMS = system: SRMS
SRPK1 = system: SRPK1
SRPK2 = system: SRPK2
SRPK3 = system: SRPK3
STK16 = system: STK16
STK33 = system: STK33
STK35 = system: STK35
STK36 = system: STK36
STK39 = system: STK39
SYK = system: SYK
SgK110 = system: SgK110
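Further: KINOMEscan kinase panel screen.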

SMILES | %Inh (SGK2) [%] | %Inh (SGK3) [%] | %Inh (SGK) [%] | %Inh (SIK2) [%] | %Inh (SIK) [%] | %Inh (SLK) [%] | %Inh (SNARK) [%] | %Inh (SNRK) [%] | %Inh (SRC) [%] | %Inh (SRMS) [%] | %Inh (SRPK1) [%] | %Inh (SRPK2) [%] | %Inh (SRPK3) [%] | %Inh (STK16) [%] | %Inh (STK33) [%] | %Inh (STK35) [%] | %Inh (STK36) [%] | %Inh (STK39) [%] | %Inh (SYK) [%] | %Inh (SgK110) [%]
Cc1c(Cn2c(C)nn3c(=O)cc(N4CCO[C@H](C)C4)nc23)cccc1C(F)(F)F [GSK2373690] | 13 | 0 | 26 | 0 | 1 | 18 | 0 | 0 | 1 | 0 | 0 | 0 | 0 | 6 | 0 | 2 | 0 | 32 | 25 | 2
Cc1nn2c(=O)cc(N3CCOCC3)nc2n1Cc1cccc(Cl)c1Cl [GSK2342769] | 0 | 0 | 0 | 0 | 0 | 4 | 0 | 0 | 4 | 0 | 19 | 0 | 0 | 0 | 0 | 0 | 0 | 10 | 8 | 0
Nc1ncnc2c1ncn2-c1ccc(Cl)cc1 [AH2635] | 0 | 0 | 0 | 0 | 3 | 20 | 0 | 0 | 0 | 0 | 0 | 13 | 0 | 3 | 0 | 0 | 0 | 0 | 31 | 0
COC(=O)c1c(-c2ccccc2)c2cc(Br)ccc2c(=O)n1Cc1ccc(S(C)(=O)=O)cc1 | 21 | 23 | 14 | 0 | 22 | 0 | 20 | 11 | 8 | 0 | 0 | 0 | 1 | 38 | 2 | 0 | 10 | 2 | 0 | 6
COc1cccc(C2=C(N(C)c3ccccc3)C(=O)NC2=O)c1 [SB-334865] | 0 | 3 | 0 | 0 | 0 | 13 | 0 | 0 | 0 | 0 | 0 | 7 | 0 | 22 | 0 | 0 | 0 | 7 | 9 | 0
COc1cc2ncn(-c3cc(OCCCc4ccccc4)c(C(N)=O)s3)c2cc1OC [GSK205189] | 0 | 0 | 0 | 0 | 2 | 79 | 0 | 0 | 0 | 0 | 27 | 0 | 7 | 13 | 0 | 15 | 0 | 0 | 21 | 0
Nc1nc(-c2ccccc2F)c(-c2ccnc3ccccc23)s1 [GW560459] | 1 | 5 | 15 | 0 | 0 | 4 | 8 | 0 | 0 | 0 | 25 | 0 | 0 | 7 | 0 | 0 | 0 | 1 | 32 | 0
COc1ccc(CNC(=O)NC2CCN(c3ccnc(Nc4ccc(F)cc4)n3)C2)cc1 (stereo not drawn) [GSK1379706] | 0 | 0 | 0 | 0 | 13 | 9 | 0 | 0 | 0 | 0 | 0 | 80 | 21 | 19 | 14 | 0 | 27 | 13 | 34 | 0
COc1cc2ncn(-c3cc(OCc4ccncc4Br)c(C(N)=O)s3)c2cc1OC [GW854278] | 3 | 16 | 4 | 6 | 26 | 95.9 | 0 | 0 | 0 | 0 | 44 | 0 | 28 | 14 | 6 | 0 | 1 | 0 | 20 | 0
CCn1c(-c2ccoc2)nc2cnccc21 [SB-733887] | 5 | 4 | 12 | 0 | 0 | 25 | 0 | 0 | 0 | 0 | 41 | 18 | 0 | 1 | 0 | 0 | 0 | 0 | 26 | 0
O=c1cc(N2CCOCC2)nc2n(Cc3ccc(F)c(Cl)c3)ccn12 [GSK2297099] | 0 | 19 | 0 | 0 | 0 | 0 | 20 | 0 | 0 | 0 | 0 | 0 | 0 | 24 | 0 | 0 | 0 | 0 | 7 | 8
O=C1NC(=O)C(c2ccccc2)=C1Nc1cccc(O)c1 [SB-390534] | 9 | 20 | 11 | 0 | 0 | 51 | 16 | 0 | 0 | 17 | 20 | 7 | 0 | 0 | 4 | 2 | 0 | 4 | 6 | 0
Cc1ccc(Oc2ccc(Nc3ncnc4cc[nH]c34)cc2C)cn1 | 5 | 5 | 12 | 0 | 21 | 10 | 6 | 32 | 16 | 22 | 0 | 0 | 0 | 27 | 0 | 0 | 13 | 15 | 11 | 0
CCCC(=O)Nc1n[nH]c2ncc(-c3cccc4ccccc34)cc12 [SB-642057] | 0 | 26 | 0 | 0 | 0 | 14 | 0 | 0 | 0 | 4 | 16 | 0 | 0 | 24 | 0 | 4 | 0 | 6 | 0 | 0
COc1cc(OC)cc(-c2cc3cnc(N)nc3nc2NC(=O)NC(C)(C)C)c1 | 0 | 17 | 0 | 0 | 6 | 0 | 0 | 1 | 0 | 0 | 47 | 0 | 0 | 0 | 0 | 0 | 0 | 0 | 0 | 0
Cc1ccccc1COc1cc(-n2cnc3cc(Cl)ccc32)sc1C(N)=O [GW813349] | 6 | 1 | 0 | 0 | 4 | 73 | 4 | 3 | 0 | 0 | 10 | 34 | 10 | 0 | 30 | 0 | 30 | 0 | 9 | 0
COc1cc(Nc2nccc(N3CCC(NC(=O)C4COc5ccccc5O4)C3)n2)cc(OC)c1OC (stereo not drawn) [GSK1379761] | 0 | 0 | 17 | 0 | 0 | 17 | 23 | 0 | 53 | 11 | 65 | 70 | 0 | 70 | 4 | 13 | 40 | 0 | 44 | 0
COc1ccc(-n2cnc3c(N)ncnc32)cc1 [SKF-97236] | 6 | 11 | 0 | 14 | 0 | 11 | 24 | 0 | 0 | 0 | 28 | 0 | 15 | 38 | 20 | 0 | 0 | 0 | 18 | 0
COc1cc2nccc(Nc3cccc(Oc4ccccc4)c3)c2cc1OC.Cl [GW284543] | 0 | 0 | 37 | 0 | 0 | 21 | 0 | 0 | 7 | 55 | 65 | 0 | 0 | 0 | 0 | 0 | 0 | 1 | 37 | 0
CCS(=O)(=O)c1ccc(OC)c(Nc2ncc(-c3ccc(F)cc3)o2)c1.Cl [GW591947] | 2 | 0 | 0 | 0 | 2 | 6 | 0 | 0 | 0 | 0 | 30 | 0 | 0 | 1 | 12 | 0 | 0 | 11 | 48 | 0
O=C(Nc1ccc2c(c1)OCO2)NC1CCN(c2ccnc(NCc3ccc(F)cc3)n2)CC1 [GSK1379859] | 0 | 0 | 0 | 0 | 0 | 12 | 0 | 0 | 17 | 0 | 28 | 0 | 0 | 7 | 0 | 0 | 0 | 0 | 16 | 0
